Data as given in ChEMBL document CHEMBL3988442, “University of Dundee, Small-Polar-MMV Screening Library” (2021).

Target: Shiga toxin 2 (Escherichia coli O157:H7) (UniProt P09385+P09386)
Assay: E. coli 0.157:H7 Shiga Toxin SOP - stx2 screening assay
Format: functional
Design: scale not given: direction of the effect not stated beside the values
Conditions: 30 µM

Row | Structure (SMILES) | Percent Effect [%]
1 | Cn1cc(C[C@H]2[C@H](O)CCN2CC2CC2)cn1 | 2.72
2 | CNc1cncc(C2CCCN2Cc2c[nH]cn2)n1 (stereo not given) | 7.95
3 | CC(C)c1nc(C2CCCN2Cc2ccn(C)c(=O)c2)no1 (stereo not given) | -44.4
4 | C=C1c2ccccc2C(=O)N1CCC(=O)N1CCNC(=O)C1 | 25.2
5 | COCCCNc1nccc(-c2c[nH][nH]c2=O)n1 | -55.9
6 | CC(C)(C)c1nc(CN2CCCC(Cn3cncn3)C2)cs1 (stereo not given) | 13.2
7 | CC1CCN(S(=O)(=O)NCC2CCOc3ccccc3C2)CC1 (stereo not given) | 5.97
8 | CC(C)c1nc(CN(C)C2CCN(CCNS(C)(=O)=O)C2)no1 (stereo not given) | -26.6
9 | Cc1nc(CO[C@@H]2CN(Cc3cnn(C)c3)[C@@H]3COC[C@@H]32)cs1 | -3.46
10 | O=C(NC[C@]1(O)CN(Cc2ccccc2F)C[C@H]1O)c1ccccn1 | 19.5
11 | COCc1ccccc1CNCc1c(C)nn(C)c1N(C)C | 22.6
12 | Cn1c(C(F)(F)F)nn(CCNC(=O)NCc2ccccc2)c1=O | -52.8
13 | Cn1cc(CN2CCCC23CCN(C(=O)c2cccn2C)CC3)cn1 | -10.8
14 | CNC(=O)CSc1cnn(CC(=O)Nc2cccc(Cl)c2C)c(=O)c1Cl | -8.91
15 | CCC(=O)Nc1nnc(CCOc2cccc(OC)c2)s1 | 5.93
16 | Fc1ccc(CN2CCC(c3nccnc3-n3ccnc3)CC2)cc1 | -0.684
17 | CCN(CC)C(=O)c1ccc(-c2ccsc2)nc1C | -6.7
18 | Cc1ccc(OCC(O)CN2CCC(Cn3cccn3)CC2)cc1 (stereo not given) | -51.7
19 | COc1ccc(-n2nnc(C(=O)NC(C)C)c2C2CC2)cc1 | 10.4
20 | CC(C)n1ccnc1C1CCN(Cc2ccc(Cl)s2)CC1 | -48.4

Row | Structure (SMILES) | Percent Effect [%]
21 | CN(C(=O)Cn1nc(-c2cccs2)ccc1=O)C1CCS(=O)(=O)C1 (stereo not given) | -35.1
22 | Cc1nc2ccccc2nc1CN1CCCC1c1c(C)nn(C)c1C (stereo not given) | -18.4
23 | CNC(=O)N1CC[C@@H]2CN(Cc3cccnc3)S(=O)(=O)[C@@H]2CC1 | -0.136
24 | c1ccc(OCc2ccncc2)c(CNC2CCc3ncnn3C2)c1 (stereo not given) | -62.8
25 | COCc1ncn2c1CN(C(=O)C1CC=CC1)CC2 | 0.0561
26 | O=C(c1cscn1)N1CCC2(CCN(Cc3nccs3)C2)CC1 | -5.87
27 | Cc1nn2c(N3CCC(O)CC3)cc(-c3ccccc3)nc2c1C | 7.56
28 | COc1ccc(Cl)cc1NCC(=O)NCCc1ccccn1 | 25.8
29 | CSCCCN1CC[C@@H](NC(=O)c2cnccn2)[C@H](O)C1 | 2.82
30 | Cc1ccc(N2CC[C@H]3OCC[C@@]3(C(=O)NC(C)C)C2)nn1 | 7.17
31 | CN(Cc1nc(N)c2ccccc2n1)CC1CCCN1c1cccnn1 (stereo not given) | 24.7
32 | Cc1cn(-c2ccccc2)nc1NS(=O)(=O)c1cc(C(=O)O)cs1 | -40
33 | NCCn1nc(C2CCN(C(=O)CC3CCCCC3)C2)c2nccnc21 (stereo not given) | -31.7
34 | O=C(c1cccnc1N1CCOCC1)N1CCCC(n2ccnc2)C1 (stereo not given) | 31.6
35 | Cc1cc(CN(C)C(=O)c2cccc(N3CCCC3=O)c2)no1 | -12.4
36 | COc1cc2cc(C(=O)N[C@@H](C)C(=O)O)n(C)c2c(OC)c1OC | -30.8
37 | CC(C)Cc1noc(CN2CCN(c3nccs3)CC2)n1 | 11.6
38 | CCn1cnnc1C1CCN(C(=O)c2ccc(C(=O)OC)s2)CC1 | 7.28
39 | Cc1cc(C2CCCN(CCCS(=O)(=O)c3ccccc3)C2)n[nH]1 (stereo not given) | 4.75
40 | COc1ccc(CN(Cc2cccnc2)CC2CCCO2)c(OC)c1 (stereo not given) | -13.4
